Screening results: PubChem BioAssay, The Scripps Research Institute Molecular Screening Center
Rows were chosen to be rich in hits. Some 4.8% of all compounds tested hit in one or more screens of this group.
SMARCA2 activ = SMARCA2 (BRM) function activators, primary screen, cell-based, luminescence, high throughput. MG213 cells, MMTV-luciferase reporter, dexamethasone, overnight. actives 1% (n = 370,000). AID 652017, 2013. activation, % at 9.1 µM; in the data active = activation above about 7.8%
DAX1 inh-1 = DAX1 (NR0B1) inhibitors on StAR promoter, primary screen, cell-based, luminescence, SF-1 (NR5A1), full-length DAX-1 | AID 652010, 2013 | HEK293T StAR-luciferase reporter, SF-1/DAX-1 repression relief | inhibition, % at 6.8 µM | actives 1.1% (n = 370,000);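 active = inhibition above the mean over all tested compounds plus 3 SD, cut at about 3.6% in these data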;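 note: higher inhibition means more luminescence from relief of DAX-1 repression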
hgDAF-12 ag = H. glycines DAF-12 receptor agonists, primary screen, cell-based, luminescence, HEK293, GAL4 fusion, UAS-luciferase; activation, % at 6.8 µM; AID 687014, 2013; HEK293 GAL4-hgDAF12 UAS-luciferase reporter, agonist luminescence; normalized to butyrate control; Nuclear hormone receptor DAF-12 (Heterodera glycines), GAL4 fusion; actives 1.8% (n = 370,000);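 active = activation above a cutoff set at the mean of all screened compounds plus 3 SD, cut at about 10% in these data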
hcDAF-12 act = H. contortus DAF-12 nuclear receptor activators, primary screen, cell-based, luminescence, HEK293, lit1-tk-luc reporter; HEK293 hcDAF-12 lit1-tk-luc reporter; 0% DMSO, 100% Δ7-dafachronic acid; activation, % at 6.8 µM; actives 1.4% (n = 370,000); AID 652067, 2013;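 active = activation above the mean of all tested compounds plus 3 SD, cut at about 5.5% in these data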
DAX1 inh-2 = DAX1 (NR0B1) inhibitors, primary screen, cell-based, HEK293, Gal4-DAX1, luciferase luminescence. AID 504766, 2011. actives 0.99% (n = 340,000). inhibition, % at 6.75 µM. HEK293 Gal4-DAX1 luciferase reporter. Nuclear receptor subfamily 0 group B member 1 (Homo sapiens), P51843;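 active = inhibition above the mean over all tested compounds plus 3 SD, cut at about 4.2% in these data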;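 note: inhibition shows as a rise in luminescence from relieved DAX1 repression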
Target sequence (P51843 207-470 limits assumed): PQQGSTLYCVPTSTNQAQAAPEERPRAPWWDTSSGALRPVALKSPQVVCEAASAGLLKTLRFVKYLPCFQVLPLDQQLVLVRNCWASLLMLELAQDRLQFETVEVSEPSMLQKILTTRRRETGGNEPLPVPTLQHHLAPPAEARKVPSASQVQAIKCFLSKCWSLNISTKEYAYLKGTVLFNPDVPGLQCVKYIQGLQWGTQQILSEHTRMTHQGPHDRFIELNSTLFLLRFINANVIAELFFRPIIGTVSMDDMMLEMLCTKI
ssDAF-12 act = S. stercoralis DAF-12 nuclear receptor activators, primary screen, cell-based, luminescence, HEK293, GRIP1 co-expression, lit1-tk-luc; HEK293 ssDAF-12/GRIP1 lit1-tk-luc reporter; % of 3 µM dafachronic acid response; actives 1% (n = 370,000); activation, % at 6.8 µM; AID 652126, 2013;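 active = activation above the mean over all tested compounds plus 3 SD, cut at about 0.9% in these data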
Of the large screens only hits and unclear results are named; the others gave an inactive call.

Cc1ccc(/C(O)=C2\C(=O)C(=O)N(CCN(C)C)C2c2ccccc2F)cc1 (stereo not drawn)	DAX1 inh-2 4.6
COc1ccc(NC(=O)C(c2ccnc3ccccc23)n2c(=O)c(-c3ccccc3)nc3ccccc32)cc1 (stereo not drawn)	hcDAF-12 act 5.6 (no result: DAX1 inh-2)
Nc1cccc(Oc2ccc3c(c2)C(=O)N(CC2CCCO2)C3=O)c1 (stereo not drawn)	hgDAF-12 ag 11
Cc1ccc(NC(=O)CSc2ccccc2NC(=O)c2ccccc2)cc1Cl	hcDAF-12 act 5.6
O=C(CSc1ncccn1)c1ccccc1Br	DAX1 inh-2 4.3
COc1oc(-c2ccccc2)nc1C(F)(F)F	DAX1 inh-2 4.3
Cc1cccc(C)c1NC(=O)C(c1ccncc1)n1c(=O)c(-c2cc3ccccc3[nH]2)nc2ccccc21 (stereo not drawn)	hgDAF-12 ag 11, hcDAF-12 act 6.4, ssDAF-12 act 1.0 (no result: DAX1 inh-2)
COc1ccc(C(=O)CN2C(=O)c3ccccc3C2=O)cc1	ssDAF-12 act 1.5 (no result: DAX1 inh-2)
CC1CN(C=O)CC(C)N1CCN1C(C)CN(C=O)CC1C (stereo not drawn)	none
CC(=O)c1ccc(NC(=O)NCc2ccc(F)cc2)cc1	none
CC(=O)Nc1ccc(N2C(=O)CC(Sc3nc4ccccc4s3)C2=O)cc1 (stereo not drawn)	ssDAF-12 act 3.9
O=C(N/N=C/c1c[nH]c2ccc(Br)cc12)c1ccccn1	hgDAF-12 ag 16.4
COc1ccc(Nc2oc(-c3ccccc3)nc2C#N)cc1	hgDAF-12 ag 10
c1cncc(CNc2cccc(-c3nc4ccccc4[nH]3)c2)c1	hgDAF-12 ag 11
COc1ccccc1C(=O)Nc1nnc(SCC(=O)Nc2ccc3c(c2)oc2ccccc23)s1	SMARCA2 activ 13
C/C(=N\N1C(=O)CSC1=S)c1ccc(Br)cc1	none
CCNC(=O)OC[C@H]1O[C@H](C#Cc2ccc(C(C)(C)C)cc2)C=C[C@H]1O	none (no result: DAX1 inh-2)
CC(/C=C/c1ccccc1F)=N\NC(=O)c1ccc(Cl)cc1	none
C=C(CO)C1Cc2cc(C(C)=O)ccc2O1 (stereo not drawn)	DAX1 inh-2 4.3
COc1ccc(-n2nc(C(=O)NCC(=O)NCCC3=CCCCC3)c3ccccc3c2=O)cc1OC	none
CCOCCCNC(=O)Cn1cc2c(n1)-c1c(oc(C(=O)N3CCCC3)c1C)CC2	DAX1 inh-2 4.7
C[C@@H]1CC=C[C@H]2[C@H]1C(=O)N(Cc1ccccc1)[C@H]2c1ccc(-c2cc3ccccc3s2)cc1F	none
CN1C(=O)[C@H]2[C@@H](c3ccc(C(F)(F)F)cc3)N[C@]3(CCCN(Cc4cccn4C)C3=O)[C@H]2C1=O	none
CCC(=O)Nc1ccc(CCC(=O)N2CCCC2)cc1	DAX1 inh-2 5.5
CC1(C)CC(=O)C(C2C3=C(CC(C)(C)CC3=O)Oc3c(Br)cc(Br)cc32)=C(O)C1 (stereo not drawn)	hgDAF-12 ag 11
O=C(COc1ccc(F)cc1Cl)Nc1nnc(-c2ccc(F)c(F)c2)o1	none (no result: SMARCA2 activ, DAX1 inh-1, DAX1 inh-2)
O=C(COC(=O)CN1C(=O)NC2(CCCC2)C1=O)Nc1ccccc1C(F)(F)F	DAX1 inh-2 12
Cc1ccccc1NC(=O)NCCc1c[nH]c2ccccc12	none
COc1ccc(S(=O)(=O)N(C)C[C@@H]2OCc3cn(nn3)CCCC(=O)N([C@H](C)CO)C[C@H]2C)cc1	DAX1 inh-1 3.7 (no result: DAX1 inh-2)
COc1ccc(OC)c(NC(=O)C(=O)NNC(=O)C23CC4CC(CC(C4)C2)C3)c1	none (no result: DAX1 inh-2)
CCOc1ccc(C(=O)NC2C(=O)N3C(C(=O)O)=C(COC(C)=O)CSC23)cc1OCC (stereo not drawn)	DAX1 inh-1 4.4
CC(C)(C)c1ccc(/C=N/Nc2cccc(C(=O)O)c2)cc1	DAX1 inh-1 4.0, hgDAF-12 ag 11.8
Cc1ccc(C(=O)C(C)OC(=O)Cc2c[nH]c3ccccc23)cc1 (stereo not drawn)	ssDAF-12 act 0.9
COc1ccc(C(=O)CNc2ccccc2Br)cc1	none
CCOC(=O)[C@]12CCCC=C1N(Cc1ccc3c(c1)OCO3)C(=O)[C@H](CC(=O)NCc1ccc(C)o1)C2	none (no result: DAX1 inh-2)
Cc1cccc(NC(=O)Cn2c(O)c(N=NC(=O)c3ccccc3O)c3ccccc32)c1	hcDAF-12 act 6.0
O=C(CCc1nnc(CCCCc2ccccc2)o1)NC1CCCC1	none
COc1cccc2cc(C(=O)N3CCCCC3C)c(=O)oc12 (stereo not drawn)	none
COc1cc(NC(=O)CCn2c(=S)oc3ccccc32)cc(OC)c1OC	none
CC(C)CNC(=O)C1(C)CCCN1Cc1ccc(OC(F)(F)F)cc1 (stereo not drawn)	none (no result: DAX1 inh-2)
C=CCN=C1NC(CCc2ccccc2)C(C(=O)OC)=C(C)N1Cc1cccc(C(F)(F)F)c1 (stereo not drawn)	ssDAF-12 act 1.5 (no result: DAX1 inh-2)
Cc1nc2cc3ccccc3cc2s1	none
CNc1cc(-c2ccc(O)cc2C)ncn1	none (no result: DAX1 inh-2)
COc1ccc(NC(=O)N/C=C/c2ccccc2)cc1	hgDAF-12 ag 12.0
O=C(COc1ccc2c(c1)OCO2)Nc1ccccc1F	hgDAF-12 ag 13
O=C(Nc1nccs1)C(c1ccccc1)N1CCCC1 (stereo not drawn)	none
O=C1C(c2ccncc2)=C(O)c2ccccc21	DAX1 inh-1 4.3, hgDAF-12 ag 11.5, hcDAF-12 act 6.4
COc1cccc(-n2c(Cc3cc(=O)[nH]c(=O)[nH]3)nnc2SCC(=O)N2CCCCCC2)c1	hcDAF-12 act 6.3
O=C(Cn1nnc2ccccc2c1=O)N[C@@H](Cc1c[nH]c2ccccc12)C(=O)O	ssDAF-12 act 1.0
CCN(CC)CCCOc1nc(C)nc2c1oc1ccccc12	none
COc1ccc(OC)c(NC(=O)CSc2nnc(N)s2)c1	none
CC(Cl)=CCn1c(NCCc2ccccc2)nc2c1c(=O)n(C)c(=O)n2C	none (no result: DAX1 inh-2)
c1ccc2c(-c3cc(NCc4ccncc4)n4nccc4n3)cccc2c1	none (no result: DAX1 inh-2)
CC(C)(C)c1ccc(S(=O)(=O)NC(=O)C2(C)CCN2C(=O)Cc2cccc3ccccc23)cc1 (stereo not drawn)	none (no result: DAX1 inh-2)
COc1ccc(/C=N/NC(=O)c2ccoc2C)cc1COc1ccc(Cl)cc1	ssDAF-12 act 1.3
Cc1cc(OCC(=O)OCC(=O)c2c(N)n(C)c(=O)n(C)c2=O)ccc1Cl	none
COc1ccc(-c2csc(C(C)(O)c3cccc(F)c3)n2)cc1OC (stereo not drawn)	none (no result: DAX1 inh-2)
CC(C)(C)c1ccc(/C=N/Nc2ccc(C(=O)O)cc2)cc1	none
O=C(Nc1nc(-c2cccs2)cs1)c1ccco1	DAX1 inh-1 4.1, hgDAF-12 ag 11
